Data published in PubChem BioAssay (NCATS).
A number with no mark means an inactive call. Inconclusive results are not listed. A call without a number means that no potency is given here. Activity calls are given as the source filed them. Calls follow the shape of the dose curve; as a rule, active = well fitted curve in the direction sought with a large enough effect; inconclusive = small, poorly fitted or top-dose-only effect, or another doubt; inactive = no such curve, though single readings can be large; an effect the other way counts as inactive or inconclusive.

target: Cytochrome P450 3A4 (Homo sapiens) (UniProt P08684); assay: qHTS for inhibitors of CYP3A4 against the NCATS DSHEA and TCM libraries (AID 1919971); conditions: recombinant CYP3A4 enzyme activity, luminescence qHTS; series mostly up to 34.1 µM;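 also: inhibition lowers luminescence from luciferin made by CYP3A4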
Procedure, shortened: (§1)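 Concentration-response screening with isoform-matched pro-luciferin substrates. The CYP reaction was initiated by NADPH regenerating solution and ran 30-45 min in darkness at room temperature.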

Chain of Cytochrome P450 3A4 (Homo sapiens) (P08684 whole entry, looked up, canonical isoform): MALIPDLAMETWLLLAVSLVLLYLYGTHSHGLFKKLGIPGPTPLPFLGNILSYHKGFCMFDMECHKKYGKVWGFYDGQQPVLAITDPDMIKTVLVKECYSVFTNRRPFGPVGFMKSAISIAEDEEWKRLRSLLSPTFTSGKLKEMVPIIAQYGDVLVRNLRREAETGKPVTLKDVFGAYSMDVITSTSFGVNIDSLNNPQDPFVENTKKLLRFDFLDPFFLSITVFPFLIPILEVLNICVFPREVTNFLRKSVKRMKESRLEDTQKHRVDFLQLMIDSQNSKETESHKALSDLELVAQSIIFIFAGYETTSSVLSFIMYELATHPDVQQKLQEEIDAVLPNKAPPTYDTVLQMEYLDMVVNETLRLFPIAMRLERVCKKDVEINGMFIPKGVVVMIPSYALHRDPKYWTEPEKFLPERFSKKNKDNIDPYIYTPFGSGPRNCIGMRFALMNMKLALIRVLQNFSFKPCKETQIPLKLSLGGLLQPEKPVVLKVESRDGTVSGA

Structure (SMILES)	outcome
Cc1ccc(C(C)C)c(O)c1	inactive
NC(=O)NC1NC(=O)NC1=O (stereo unspecified)	inactive
O=C(/C=C/c1ccc(O)c(O)c1)O[C@@H]1C[C@@](OC(=O)/C=C/c2ccc(O)c(O)c2)(C(=O)O)C[C@@H](O)[C@@H]1O	inactive

target: Cytochrome P450 2D6 (Homo sapiens) (UniProt P10635); assay: qHTS for inhibitors of CYP2D6 against the NCATS DSHEA and TCM libraries (AID 1919972); conditions: CYP2D6 enzymatic inhibition, luminescence qHTS; series mostly up to 34.1 µM
From the text: Assay Development and Screening Technology Laboratory (ADST)
National Center for Advancing Translational Sciences (NCATS), Rockville, MD
National Institute of Health (NIH), Bethesda, Maryland
Dietary Supplements and Natural Products have minor oversight of their safety and efficacy. We assembled a collection of Dietary Supplements and Natural Products (DSNP) as well as Traditional Chinese Medicinal (TCM) Plant extracts, which were screened against an in vitro panel of assays, including a liver cytochrome p450 enzyme panel, CAR/PXR signaling pathways, and P-gp transporter assays, to assess their activity. This pipeline facilitated the interrogation of Natural Product-Drug Interaction (NaPDI) through prominent metabolizing pathways. In addition, we compared the activity profiles of the DSNP/TCM substances with those of an approved drug collection. Many of the approved drugs have well-annotated mechanisms of action (MOA) while the MOAs for most of the DSNP and TCM samples remain unknown. Based on the premise that compounds with similar activity profiles tend to share similar targets or MOA, we clustered the library activity profiles to identify overlap with the NCATS Pharmaceutical Collection to predict the MOAs of the DSNP/TCM substances. Overall, we highlight four significant bioactivity profiles (measured by p-values) as examples of this prediction. To assess broad cytotoxicity, we employed screening against a HepG2 cell line. In addition, transporter-mediated drug interactions are utilized in the characterization of DDIs using a P-glycoprotein (P-gp) assays. To profile potential P-gp activity, a differential cell viability was measured against two cell lines: a parental KB-3-1 human cervical adenocarcinoma cell line and the drug-resistant subline KB-8-5-11 that overexpresses P-gp.
To this end, we profiled both collections for potential CAR and/or PXR activity, employing a previously published 1536-well qHTS assay.
[1] Lee TD, et al. A High-Throughput Screen of a Library of Therapeutics Identifies Cytotoxic Substrates of P-glycoprotein. Mol Pharmacol. Nov 2019;96(5):629-640. doi:10.1124/mol.119.115964
PROTOCOL TABLE (as described by Inglese J, Shamu CE and Guy RK. 2007)
SEQUENCE No. (e.g., 1, 2, 3, etc.); […] (e.g., Cells, Incubation, Reagent, etc.); VALUE; DESCRIPTION.
1; Reagent; 2 uL; cytochrome P450 enzyme and luciferin substrate or buffer only, white solid-bottom Greiner plate.
2; Compounds and control; 16 nL; Kalypsis pintool (Wako USA) equipped with a 1536-well pin head to transfer to the assay plates.
3; Incubation; 15 min; room temperature.
4; Reagent; 2 uL; nicotinamide adenine dinucleotide phosphate (NADPH).
5; Incubation; 30 - 45 min; room temperature in the dark.
6; Reagent; 4 uL; P450-Glo assay detection reagent. […]
9; Read; Luminescence; ViewLux plate reader. […]

Chain of Cytochrome P450 2D6 (Homo sapiens) (P10635 whole entry, looked up): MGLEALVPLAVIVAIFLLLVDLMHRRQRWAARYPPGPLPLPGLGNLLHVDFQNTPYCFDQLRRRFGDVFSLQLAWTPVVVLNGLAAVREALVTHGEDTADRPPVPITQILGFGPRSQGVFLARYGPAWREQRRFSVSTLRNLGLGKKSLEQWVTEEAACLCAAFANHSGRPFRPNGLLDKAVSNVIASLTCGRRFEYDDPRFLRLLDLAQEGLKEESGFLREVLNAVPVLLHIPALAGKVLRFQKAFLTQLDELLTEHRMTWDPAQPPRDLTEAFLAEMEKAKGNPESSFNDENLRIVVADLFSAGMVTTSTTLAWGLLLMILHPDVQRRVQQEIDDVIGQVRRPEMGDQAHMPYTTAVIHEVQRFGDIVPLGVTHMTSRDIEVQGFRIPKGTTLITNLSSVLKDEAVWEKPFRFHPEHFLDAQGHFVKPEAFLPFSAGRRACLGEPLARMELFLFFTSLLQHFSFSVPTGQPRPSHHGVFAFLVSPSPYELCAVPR

Structure (SMILES)	outcome
CC(C)=CCC[C@@](C)(O)[C@H]1CC=C(C)CC1	inactive
Cc1ccc(C(C)C)c(O)c1	inactive
NC(=O)NC1NC(=O)NC1=O (stereo unspecified)	inactive
O=C(/C=C/c1ccc(O)c(O)c1)O[C@@H]1C[C@@](OC(=O)/C=C/c2ccc(O)c(O)c2)(C(=O)O)C[C@@H](O)[C@@H]1O	inactive

target: Cytochrome P450 2C9 (Homo sapiens) (UniProt P11712); assay: qHTS for inhibitors of CYP2C9 against the NCATS DSHEA and TCM libraries (AID 1919973); conditions: recombinant CYP2C9 enzyme activity, luminescence; series mostly up to 34.1 µM;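 also: luminogenic pro-luciferin CYP2C9 substrate turned into luciferin with NADPH regeneration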
Procedure, shortened: as §1

Chain of Cytochrome P450 2C9 (Homo sapiens) (P11712 whole entry, looked up): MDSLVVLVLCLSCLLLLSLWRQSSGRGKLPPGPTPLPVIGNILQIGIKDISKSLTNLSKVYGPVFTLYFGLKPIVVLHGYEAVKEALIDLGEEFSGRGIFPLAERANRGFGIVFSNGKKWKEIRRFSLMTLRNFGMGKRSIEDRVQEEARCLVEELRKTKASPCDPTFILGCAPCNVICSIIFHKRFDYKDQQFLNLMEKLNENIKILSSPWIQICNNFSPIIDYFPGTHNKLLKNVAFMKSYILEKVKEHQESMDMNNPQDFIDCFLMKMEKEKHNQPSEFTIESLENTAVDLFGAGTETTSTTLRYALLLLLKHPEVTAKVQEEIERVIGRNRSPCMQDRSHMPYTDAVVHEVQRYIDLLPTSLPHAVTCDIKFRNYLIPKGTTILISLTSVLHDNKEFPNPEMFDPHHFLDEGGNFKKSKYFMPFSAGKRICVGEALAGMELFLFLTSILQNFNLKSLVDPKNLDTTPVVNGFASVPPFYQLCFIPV

Structure (SMILES)	outcome
Cc1ccc(C(C)C)c(O)c1	inactive
NC(=O)NC1NC(=O)NC1=O (stereo unspecified)	inactive
O=C(/C=C/c1ccc(O)c(O)c1)O[C@@H]1C[C@@](OC(=O)/C=C/c2ccc(O)c(O)c2)(C(=O)O)C[C@@H](O)[C@@H]1O	inactive

target: Cytochrome P450 2C19 (Homo sapiens) (UniProt P33261); assay: qHTS for inhibitors of CYP2C19 against the NCATS DSHEA and TCM libraries (AID 1919974); conditions: CYP2C19 enzyme inhibition, luminescence qHTS; series mostly up to 34.1 µM;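 also: luminescence from luciferin released by CYP2C19 oxidation of a pro-luciferin substrate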; also: potency is read from the fitted curve at half-maximal effect
Procedure, shortened: as §1

Chain of Cytochrome P450 2C19 (Homo sapiens) (P33261 whole entry, looked up): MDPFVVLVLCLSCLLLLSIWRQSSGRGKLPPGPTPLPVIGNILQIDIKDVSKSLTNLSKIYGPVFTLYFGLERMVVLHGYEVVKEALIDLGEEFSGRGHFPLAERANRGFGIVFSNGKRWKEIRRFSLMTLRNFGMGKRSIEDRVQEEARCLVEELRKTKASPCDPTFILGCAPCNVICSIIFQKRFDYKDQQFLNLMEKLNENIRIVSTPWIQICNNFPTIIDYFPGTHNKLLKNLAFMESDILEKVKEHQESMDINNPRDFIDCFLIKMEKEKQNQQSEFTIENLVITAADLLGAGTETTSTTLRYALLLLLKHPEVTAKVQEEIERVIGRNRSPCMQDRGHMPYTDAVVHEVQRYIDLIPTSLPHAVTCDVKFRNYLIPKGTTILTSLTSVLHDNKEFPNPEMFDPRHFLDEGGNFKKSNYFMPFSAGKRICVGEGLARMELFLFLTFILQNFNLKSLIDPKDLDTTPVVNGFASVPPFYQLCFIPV

Structure (SMILES)	Potency
CC(C)=CCC[C@@](C)(O)[C@H]1CC=C(C)CC1	5.01 µM (active)
NC(=O)NC1NC(=O)NC1=O (stereo unspecified)	inactive
O=C(/C=C/c1ccc(O)c(O)c1)O[C@@H]1C[C@@](OC(=O)/C=C/c2ccc(O)c(O)c2)(C(=O)O)C[C@@H](O)[C@@H]1O	inactive

test system: not listed separately; assay: KB-3-1 P-gp reporter qHTS against the NCATS DSHEA and TCM libraries (AID 1919975); conditions: KB-3-1 parental cells, CellTiter-Glo luminescence viability, 72 h; series mostly up to 26.1 µM
Procedure, shortened: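 KB-3-1 parental line, 1536-well qHTS: cells seeded, ~4 h attachment, pintool compound addition, ~72 h at 37C, then CellTiter-Glo, 30 min RT, luminescence. Concentration-response format.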

Structure (SMILES)	outcome
CC(C)=CCC[C@@](C)(O)[C@H]1CC=C(C)CC1	inactive
Cc1ccc(C(C)C)c(O)c1	inactive
NC(=O)NC1NC(=O)NC1=O (stereo unspecified)	inactive
O=C(/C=C/c1ccc(O)c(O)c1)O[C@@H]1C[C@@](OC(=O)/C=C/c2ccc(O)c(O)c2)(C(=O)O)C[C@@H](O)[C@@H]1O	inactive

test system: not listed separately; assay: qHTS Counterscreen for compound interference against the NCATS DSHEA and TCM libraries (AID 1919978); conditions: firefly luciferase detection reagent interference, luminescence;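 also: compounds preincubated with 1 µM D-luciferin or buffer before detection reagent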
Procedure, shortened: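 Compounds, titrated from 19.5 nM to 39.8 uM final, were pinned onto 1 uM D-luciferin or plain 100 mM potassium phosphate. After 15 min at room temperature, luciferin detection reagent was added for 30 min before the luminescence read.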

Structure (SMILES)	max response [%]
CC(C)=CCC[C@@](C)(O)[C@H]1CC=C(C)CC1	1.71
Cc1ccc(C(C)C)c(O)c1	0.241
NC(=O)NC1NC(=O)NC1=O (stereo unspecified)	-2.81
O=C(/C=C/c1ccc(O)c(O)c1)O[C@@H]1C[C@@](OC(=O)/C=C/c2ccc(O)c(O)c2)(C(=O)O)C[C@@H](O)[C@@H]1O	5.25

test system: not listed separately; assay: Dual reporter qHTS for agonist of Pregnane X Receptor (hPXR) against the NCATS DSHEA and TCM libraries: Fluorescence readout (AID 1920058); conditions: PXR dual reporter cells; series mostly up to 40 µM
Procedure, shortened: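 Cells were plated at 2000 per well and allowed to attach for 5 h. Test substances were pinned in and incubated roughly 24 h. CellTiter-Fluor was then added and fluorescence measured after 1 h.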

Structure (SMILES)	outcome
CC(C)=CCC[C@@](C)(O)[C@H]1CC=C(C)CC1	inactive
Cc1ccc(C(C)C)c(O)c1	inactive
NC(=O)NC1NC(=O)NC1=O (stereo unspecified)	inactive
O=C(/C=C/c1ccc(O)c(O)c1)O[C@@H]1C[C@@](OC(=O)/C=C/c2ccc(O)c(O)c2)(C(=O)O)C[C@@H](O)[C@@H]1O	inactive

target: Nuclear receptor subfamily 1 group I member 2 (Homo sapiens) (UniProt O75469); assay: Dual reporter qHTS for agonist of Pregnane X Receptor (hPXR) against the NCATS DSHEA and TCM libraries: Luminescence readout (AID 1920059); conditions: hPXR dual reporter cells, luciferase luminescence agonist; series mostly up to 40 µM
Procedure, shortened: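 hPXR-LucHepG2 cells in phenol red-free DMEM with 5% charcoal-stripped FBS, 2000 cells/well, attached 5 h, then exposed 24 h at 37C to compounds; rifampicin as positive agonist control (2.8 nM–92 uM). Luciferase luminescence read.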

Chain of Nuclear receptor subfamily 1 group I member 2 (Homo sapiens) (O75469 whole entry, looked up): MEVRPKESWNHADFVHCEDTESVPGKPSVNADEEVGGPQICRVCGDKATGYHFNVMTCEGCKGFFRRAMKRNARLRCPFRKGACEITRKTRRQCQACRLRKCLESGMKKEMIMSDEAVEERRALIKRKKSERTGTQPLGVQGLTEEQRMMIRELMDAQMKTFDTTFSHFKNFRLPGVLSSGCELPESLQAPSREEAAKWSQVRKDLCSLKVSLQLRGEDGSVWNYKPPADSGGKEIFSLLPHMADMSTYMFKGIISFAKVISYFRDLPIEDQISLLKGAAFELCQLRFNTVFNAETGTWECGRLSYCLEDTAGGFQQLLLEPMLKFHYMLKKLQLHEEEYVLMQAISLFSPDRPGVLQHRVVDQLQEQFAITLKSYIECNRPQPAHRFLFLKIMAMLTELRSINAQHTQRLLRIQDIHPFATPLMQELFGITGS

Structure (SMILES)	outcome
Cc1ccc(C(C)C)c(O)c1	inactive
NC(=O)NC1NC(=O)NC1=O (stereo unspecified)	inactive
O=C(/C=C/c1ccc(O)c(O)c1)O[C@@H]1C[C@@](OC(=O)/C=C/c2ccc(O)c(O)c2)(C(=O)O)C[C@@H](O)[C@@H]1O	inactive

target: Nuclear receptor subfamily 1 group I member 2 (Homo sapiens) (UniProt O75469); assay: Dual reporter qHTS for antagonist of Pregnane X Receptor (hPXR) against the NCATS DSHEA and TCM libraries: Luminescence Readout (AID 1920060); conditions: hPXR dual reporter cells, luciferase luminescence, antagonist mode; series mostly up to 40 µM;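 also: HepG2 cells carrying hPXR luciferase reporter stimulated with rifampicin at 2 µM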
Procedure, shortened: (§2)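 HepG2 hPXR-Luc, 2000 cells/well, charcoal-stripped FBS medium; 5 h attach; RIF 2 uM final; 24 h 37C/5% CO2; CellTiter-Fluor 1 h, fluor 405/540; ONE-Glo 30 min RT, lum.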

Structure (SMILES)	outcome
CC(C)=CCC[C@@](C)(O)[C@H]1CC=C(C)CC1	inactive
Cc1ccc(C(C)C)c(O)c1	inactive
NC(=O)NC1NC(=O)NC1=O (stereo unspecified)	inactive
O=C(/C=C/c1ccc(O)c(O)c1)O[C@@H]1C[C@@](OC(=O)/C=C/c2ccc(O)c(O)c2)(C(=O)O)C[C@@H](O)[C@@H]1O	inactive

test system: not listed separately; assay: Dual reporter qHTS for antagonist of Pregnane X Receptor (hPXR) against the NCATS DSHEA and TCM libraries: Fluorescence Readout (AID 1920061); conditions: PXR dual reporter cells, antagonist mode; series mostly up to 40 µM
Procedure, shortened: as §2

Structure (SMILES)	outcome
CC(C)=CCC[C@@](C)(O)[C@H]1CC=C(C)CC1	inactive
Cc1ccc(C(C)C)c(O)c1	inactive
NC(=O)NC1NC(=O)NC1=O (stereo unspecified)	inactive
O=C(/C=C/c1ccc(O)c(O)c1)O[C@@H]1C[C@@](OC(=O)/C=C/c2ccc(O)c(O)c2)(C(=O)O)C[C@@H](O)[C@@H]1O	inactive
